Laboratory results as given in PubChem BioAssay (NCATS).
Results filed as inconclusive are left out. Entries that show only a call come without a potency. The source made the active and inactive calls. Calls come from the whole dose curve; as a rule, active = well fitted curve in the direction sought with a large enough effect; inconclusive = small, poorly fitted or top-dose-only effect, or another doubt; inactive = no such curve, though single readings can be large; an effect the other way counts as inactive or inconclusive.

Experiments:
[1] = molecular target: Ubiquitin carboxyl-terminal hydrolase 2 (Homo sapiens) (UniProt O75604); experiment: qHTS for Inhibitors of Ubiquitin-specific Protease USP2a Using CHOP2 as the Reporter: K484 Substrate (AID 652173);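 note: cleavage of internally quenched K48 di-ubiquitin substrate measured as rising fluorescence over time; potency is the fitted concentration of half-maximal effect; nearly all actives have a fitted effect of over 70% in size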
How it was run: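 USP2 (dispensed at 5 nM) was pinned with compounds, then DiUb K48 internally quenched fluorescent substrate (dispensed at 100 nM) was added. The buffer was 20 mM Tris pH 8, 2 mM beta-mercaptoethanol and 0.05% CHAPS. Cleavage was read kinetically as rising fluorescence, Ex 525/Em 598.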

[2] = molecular target: Calcium and integrin-binding protein 1 (Homo sapiens) (UniProt Q99828); experiment: Primary qHTS for Identification of Calcium Integrin Binding Protein 1 (CIB1) Competitor (AID 1508620);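 note: GST tagged CIB1 binding a fluorescein labelled alphaIIb integrin peptide tracer; top concentration of the series differs between compounds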
How it was run: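 CIB1-GST (1 uM final) and compound incubated 15 min at room temperature before adding FITC-alphaIIb peptide tracer (100 nM final). Competition for binding read by fluorescence polarization (ex 480, em 540) after another 15 min at room temperature.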

[3] = qHTS for Inhibitors of Ubiquitin-specific Protease USP2a Using CHOP2 as the Reporter: Cytotox Assay (AID 652170); note: nearly all actives have a fitted effect of over 70% in size; note: potency is the fitted concentration of half-maximal effect
How it was run: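 HCT116 human colon cancer cells, 600 per well in DMEM with 10% FBS, exposed to compounds for 72 hr at 37 deg C. ATP measured by CellTiter-Glo luminescence, normalized to DMSO cells and no-cell background.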

Chain of Ubiquitin carboxyl-terminal hydrolase 2 (Homo sapiens) (O75604 whole entry, looked up): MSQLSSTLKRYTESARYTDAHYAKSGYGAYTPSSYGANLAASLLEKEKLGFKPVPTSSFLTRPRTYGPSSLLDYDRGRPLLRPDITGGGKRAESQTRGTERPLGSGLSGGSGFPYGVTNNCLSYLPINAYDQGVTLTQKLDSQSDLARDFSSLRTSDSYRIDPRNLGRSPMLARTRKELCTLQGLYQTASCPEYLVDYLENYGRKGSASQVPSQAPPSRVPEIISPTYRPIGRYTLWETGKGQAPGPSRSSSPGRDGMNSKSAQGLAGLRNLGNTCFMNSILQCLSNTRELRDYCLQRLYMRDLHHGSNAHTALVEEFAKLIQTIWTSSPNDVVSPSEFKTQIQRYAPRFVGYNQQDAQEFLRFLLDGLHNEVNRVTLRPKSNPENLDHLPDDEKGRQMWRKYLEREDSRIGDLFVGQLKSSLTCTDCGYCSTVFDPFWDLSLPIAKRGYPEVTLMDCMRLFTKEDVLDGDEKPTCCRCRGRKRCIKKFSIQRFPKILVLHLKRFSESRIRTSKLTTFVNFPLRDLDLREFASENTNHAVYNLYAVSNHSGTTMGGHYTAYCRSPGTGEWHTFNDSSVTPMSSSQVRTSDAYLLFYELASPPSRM
Chain of Calcium and integrin-binding protein 1 (Homo sapiens) (Q99828 whole entry, looked up): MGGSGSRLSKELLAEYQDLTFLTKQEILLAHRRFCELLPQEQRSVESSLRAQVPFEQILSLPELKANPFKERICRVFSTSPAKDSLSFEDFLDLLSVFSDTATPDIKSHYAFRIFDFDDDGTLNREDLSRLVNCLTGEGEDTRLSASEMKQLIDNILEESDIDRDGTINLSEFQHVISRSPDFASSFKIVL

| Structure (SMILES) | Potency [1] | Potency [2] | Potency [3] |
| --- | --- | --- | --- |
| Cc1ccc(S(=O)(=O)Nc2cccc(C(=O)Nc3nc(-c4ccccc4)cs3)c2)cc1 | 3.43 µM (active) | inactive | – |
| Cc1ccc(-c2cc(C(=O)Nc3cccc4ccccc34)c3ccccc3n2)cc1C | 17.2 µM (active) | inactive | inactive |
| Cc1ccc(-c2cc(C(=O)NCc3ccc(S(C)(=O)=O)cc3)c3ccccc3n2)cc1C | 10.9 µM (active) | inactive | – |
| Cc1ccc(S(=O)(=O)Nc2ccccc2CNc2nc(-c3ccccc3)cs2)cc1 | 6.11 µM (active) | inactive | – |
| Cc1ccc(S(=O)(=O)Nc2ccc(C)cc2C(=O)Nc2nc(-c3ccccc3)cs2)cc1 | 1.93 µM (active) | inactive | – |
| Cc1ccc(S(=O)(=O)Nc2ccccc2C(=O)Nc2ncc(-c3ccccc3)s2)cc1 | 1.93 µM (active) | inactive | 18.7 µM (active) |
| Cc1ccc(S(=O)(=O)Nc2cccnc2C(=O)Nc2nc(-c3ccccc3)cs2)cc1 | 1.37 µM (active) | inactive | 14.8 µM (active) |
| COc1ccccc1C(=O)Nc1nc(-c2ccccc2)cs1 | 10.9 µM (active) | inactive | inactive |
| Cc1ccc(S(=O)(=O)N(C)c2ccccc2C(=O)Nc2nc(-c3ccccc3)cs2)cc1 | 6.11 µM (active) | inactive | inactive |
| Cc1ccc(S(=O)(=O)Nc2ccccc2C(=O)Nc2cccc(-c3ccccc3)c2)cc1 | 2.17 µM (active) | inactive | 16.6 µM (active) |
| Cc1ccc(S(=O)(=O)Nc2ccccc2C(=O)Nc2ccc(-c3ccccc3)nc2)cc1 | 4.85 µM (active) | inactive | 20.9 µM (active) |
| Cc1ccc(-c2cc(C(=O)Nc3ccccc3Cl)c3ccccc3n2)cc1C | 13.7 µM (active) | inactive | inactive |
| Cc1ccc(S(=O)(=O)Nc2ccc(C(=O)Nc3ncc(-c4ccccc4)s3)cc2)cc1 | 2.43 µM (active) | inactive | – |
| Cc1ccc(S(=O)(=O)Nc2ccccc2C(=O)Nc2ccc(-c3ccccc3)cn2)cc1 | 2.17 µM (active) | inactive | – |
| Cc1ccc(S(=O)(=O)Nc2cc(C(=O)Nc3nc(-c4ccccc4)cs3)ccc2Cl)cc1 | 2.17 µM (active) | inactive | inactive |
| O=C(Nc1ccc(S(=O)(=O)Nc2nccs2)cc1)[C@@H]1CC[C@H](C(=O)c2ccccc2)C1 | 24.3 µM (active) | inactive | inactive |
| Cc1ccc(-c2cc(C(=O)Nc3ccn[nH]3)c3ccccc3n2)cc1C | 27.3 µM (active) | inactive | inactive |
| Cc1ccc(NS(=O)(=O)c2ccc(C(=O)Nc3nc(-c4ccccc4)cs3)cc2)cc1 | 3.43 µM (active) | inactive | – |
| Cc1ccc(S(=O)(=O)Nc2ccccc2C(=O)Nc2ccc(-c3ccccc3)nn2)cc1 | 3.85 µM (active) | inactive | inactive |
| COc1ccccc1NC(=O)c1cc(-c2ccc(C)c(C)c2)nc2ccccc12 | 10.9 µM (active) | inactive | inactive |

| Structure (SMILES) | Potency [1] | Potency [2] | Potency [3] |
| --- | --- | --- | --- |
| COc1cc(NS(=O)(=O)c2ccc(C)cc2)ccc1C(=O)Nc1nc(-c2ccccc2)cs1 | 2.73 µM (active) | inactive | – |
| COc1c(NS(=O)(=O)c2ccc(C)cc2)cccc1C(=O)Nc1nc(-c2ccccc2)cs1 | 3.06 µM (active) | inactive | 1.48 µM (active) |
| COc1cc(C(=O)Nc2nc(-c3ccccc3)cs2)ccc1NS(=O)(=O)c1ccc(C)cc1 | 2.73 µM (active) | inactive | inactive |
| Cc1ccc(S(=O)(=O)Nc2cncc(C(=O)Nc3nc(-c4ccccc4)cs3)c2)cc1 | 6.85 µM (active) | inactive | inactive |
| Cc1ccc(-c2cc(C(=O)Nc3ccc(S(=O)(=O)N(C)C)cc3)c3ccccc3n2)cc1C | 4.32 µM (active) | inactive | inactive |
| COC(=O)c1ccccc1C(=O)Nc1nc(-c2ccccc2)cs1 | 30.6 µM (active) | inactive | inactive |
| COc1ccc(OC)c(C(=O)Nc2nc(-c3ccccc3)cs2)c1 | 7.69 µM (active) | inactive | inactive |
| Cc1ccc(CNc2ccccc2C(=O)Nc2nc(-c3ccccc3)cs2)cc1 | 21.7 µM (active) | inactive | – |
| Cc1ccc(NS(=O)(=O)c2cccc(C(=O)Nc3nc(-c4ccccc4)cs3)c2)cc1 | 3.06 µM (active) | inactive | – |
| Cc1ccc(S(=O)(=O)Nc2cc(C(=O)Nc3nc(-c4ccccc4)cs3)ccn2)cc1 | 6.85 µM (active) | inactive | inactive |
| Cc1ccc(C(=O)[C@H]2CC[C@@H](C(=O)Nc3ccc(S(=O)(=O)Nc4nccs4)cc3)C2)cc1C | 3.85 µM (active) | inactive | inactive |
| CC(C)Oc1ccccc1C(=O)Nc1nc(-c2ccccc2)cs1 | 17.2 µM (active) | inactive | inactive |
| Cc1ccc(C(=O)Nc2ccccc2C(=O)Nc2nc(-c3ccccc3)cs2)cc1 | 5.44 µM (active) | inactive | – |
| CC(C)(C)C1CCC(C(=O)Nc2ccc(S(=O)(=O)Nc3nccs3)cc2)CC1 (configuration not stated) | 10.9 µM (active) | inactive | inactive |
| Cc1ccc(S(=O)(=O)Nc2cc(Cl)cc(C(=O)Nc3nc(-c4ccccc4)cs3)c2)cc1 | 3.06 µM (active) | inactive | – |
| Cc1ccc(S(=O)(=O)Nc2cccc(C(=O)Nc3nc(-c4ccc(Cl)cc4)cs3)c2)cc1 | 2.43 µM (active) | inactive | – |
| Cc1ccc(S(=O)(=O)Nc2ccccc2C(=O)Nc2nc(-c3ccccc3)c(C)s2)cc1 | 1.93 µM (active) | inactive | – |
| COc1cc(NS(=O)(=O)c2ccc(C)cc2)cc(C(=O)Nc2nc(-c3ccccc3)cs2)c1 | 2.43 µM (active) | inactive | – |
| O=C(Nc1nc(-c2ccccc2)cs1)c1ccccc1 | 24.3 µM (active) | inactive | inactive |
